Reference: PubChem BioAssay (NCI)
The panel holds about 83,000 compounds, 20% with a hit somewhere; the sample as a whole holds those more often.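 Treatment: one concentration, 48 hours, 96-well format. Scoring: percent growth, with anything below 10 considered active.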 Values without a mark were called inactive. The source made the active and inactive calls.

What follows are molecules tested on HCT-116 colon (assay: NCI-60 one-dose screen, 48 h (100 = growth as untreated, 0 = no growth, -100 = all killed)). Conditions: 10 µM unless noted.

| SMILES | growth |
| --- | --- |
| Cc1ncc(C(=O)Nc2ccc(CN3CCN(C)CC3)c(C(F)(F)F)c2)cc1C#Cc1cnc(N)c2ncccc12 | -75.5% (active) |
| COc1ccc(C(=O)N2c3ccccc3Sc3ccccc32)c(C(F)(F)F)c1 | 6.57% (active) |
| Cc1ccc(Cl)cc1NC(=O)c1sc2nc3c(cc2c1N)C(=O)CCC3 | 68% |
| Oc1c(CN2CCCC2)cc(CSCc2ccccc2)c2cccnc12 | 7.5% (active) |
| CCOC(=O)CC1CSC(Nc2ccccc2)=N1 (stereo not given) | 107% |
| C#CCNC(=O)[C@]1(C)CCC[C@@]2(C)[C@H]1CC=C1C=C(C(C)C)CC[C@@H]12 | 107% |
| CCCCNC(=O)Oc1ccc(/C(=C(/C)Cc2ccc(OC)cc2)c2ccc(OCCN3CCCCC3)cc2)cc1 | 41.8% |
| COc1cccc(/C=C/C(=O)c2cc3c(N)c(C(=O)Nc4cccc5ccccc45)sc3nc2C)c1 | 12.2% |
| COc1cc2c(cc1OCCCCN1CCN(C(=S)SCCC(C#N)(c3ccccc3)c3ccccc3)CC1)N=C[C@@H]1CCCN1C2=O | -62.1% (active) |
| CN1C(=O)/C(=C/c2ccc(C(=O)Nc3ncc(Cc4cccc(Cl)c4)s3)cc2)SC1=S | 47.5% |
| Cc1ccc(C(=O)c2ccc(CC(=O)NN3C(=O)c4ccccc4C3=O)n2C)cc1 | 107% |
| Cn1c(=O)c2[nH]c(SCC(=O)Nc3ccc(C(=O)/C=C/c4ccccc4Cl)cc3)nc2n(C)c1=O | 58.5% |
| Nc1[nH]c(=S)nc2oc(-c3ccccc3)c(-c3ccccc3)c12 | 101% |
| O=S(=O)(Oc1ccc(Br)cc1)c1ccc(Cl)cc1 | 98.6% |
| COC(=O)N1CC(Oc2ccccn2)C2CC1c1ccccc1O2 (stereo not given) | 97.2% |
| COc1ccc(/C(C)=C(\c2ccc(Cl)cc2)c2ccc(OCCN3CCCCC3)cc2)cc1 | 31.9% |
| Cc1ccc2nc(-c3ccc(C(=O)NNC(=S)Nc4ccccc4)cc3)[nH]c2c1 | 84.6% |
| O=S(=O)(NCCCNc1nccc(-c2c(-c3cccc(F)c3)nc3occn23)n1)c1ccc(F)cc1 | 34% |
| Cc1nc2sc(C(=O)Nc3cccc(Br)c3C)c(N)c2cc1C(O)c1ccccc1 (stereo not given) | 6.83% (active) |
| CC1(C)N=C(N)N=C(N)N1c1ccc(CCCCc2ccccc2)c(Cl)c1 | 13.9% |

| SMILES | growth |
| --- | --- |
| CCCCNC(=O)c1cc([N+](=O)[O-])cc(C2CCCCC2)c1O | 27.8% |
| O=C(CCCCCNC(=O)c1cc(=O)c(O)co1)Nc1ccccc1 | 97.6% |
| CCOC(=O)c1c(C)nc2ccccc2c1/C=C/c1ccccc1 | 59.5% |
| COc1cccc(-c2cc(-c3cccc(Cl)c3)c(C#N)c(=O)[nH]2)c1 | 73.9% |
| CN(CCCNC(=O)CCOCCOCCOCCNC(=O)Cc1ccc2ccc3cccc4ccc1c2c34)CCCNc1cc(-c2ccc3ccccc3c2)nc2ccccc12 | -98.2% (active) |
| Cc1ccc2nc(/C(C#N)=C(/CCCO)NC(Cc3ccccc3)C(=O)OCc3ccccc3)[nH]c(=O)c2c1 (stereo not given) | 96.9% |
| NS(=O)(=O)c1ccc(-c2cc(-c3nnc(SCC(=O)Nc4ccc(C(=O)/C=C/c5ccc(Cl)cc5)cc4)n3-c3ccccc3)c3ccccc3n2)cc1 | 7.54% (active) |
| COC(=O)c1cc(Br)ccc1O | 108% |
| COc1ccc(-c2cc(-c3ccccc3)nc(N3CCN(CCNc4ccnc5cc(Cl)ccc45)CC3)n2)cc1 | -73.8% (active) |
| CCCCNC(=O)Oc1ccc(/C(=C(/C)Cc2ccc(OC)cc2)c2ccc(OCCN3CCCCCC3)cc2)cc1 | 54.9% |
| O=C(N=Nc1c(O)[nH]c2ccccc12)Nc1ccc(F)cc1 | 82% |
| O=[N+]([O-])c1ccc(-c2cn3nc(-c4c[nH]c5ccccc45)sc3n2)cc1 | 90.8% |
| CN(C)c1ccc(/C=C(\C#N)c2cc3ccccc3[nH]2)cc1 | 11.5% |
| CC(=O)/C(=C/c1ccc([N+](=O)[O-])cc1)C(=O)c1ccccc1 | 35.7% |
| CCOC(=O)c1nn(CC(O)c2ccccc2)c(NC(=O)Nc2cccc(F)c2)c1C (stereo not given) | 96.4% |
| CO[C@H](C(=O)[C@@H](O)[C@@H](C)O)[C@@H]1Cc2cc3cc(O[C@H]4C[C@@H](O[C@H]5C[C@@H](O)[C@H](O)C(C)O5)[C@H](O)C(C)(O)O4)cc(O)c3c(O)c2C(=O)[C@H]1O[C@H]1C[C@@H](O[C@H]2C[C@@H](O[C@H]3C[C@@H](OC)[C@H](O)C(C)O3)[C@@H](O)C(C)O2)[C@H](O)C(C)O1 (stereo not given in full) | 6.03% (active) |
| CCN(CC)CCCN1C(=O)c2c(c(C)c3c(oc4ccc(O)cc43)c2C)C1=O | -77.9% (active) |
| O=C(Nc1ccccc1N1CCCC1=O)c1oc2ccc(F)cc2c1-c1cnn(-c2ccccc2)c1 | 23.8% [50 µM] |
| O=C(C1CCCCC1)[C@@H]1[C@]2(C(=O)NC3CCCCC32)[C@@H]2CCCN2[C@@]12C(=O)NC1CCC(Cl)CC12 (stereo not given in full) | -91.2% [100 µM] (active) |
| C=C(C)[C@@H]1CC[C@]2(COC(C)=O)CC[C@]3(C)[C@H](CC[C@@H]4[C@@]5(C)CCCN(C(C)=O)C(C)(C)[C@@H]5CC[C@]43C)[C@@H]12 | -35.7% (active) |
